# High-throughput results as filed in PubChem.
# KinaseGlo FLuc: counter-screen: inhibitors of Kinase-Glo firefly luciferase; Q27757; Kinase-Glo luciferase, ATP luminescence, 8 min; Potency, µM (titrated, usually from 38.3 µM), inactives show at the highest dose activity change, negative = inhibition, hits mostly inhibitors; 0.28% of 200,000 active; AID 1379; note: nearly all actives have a fitted effect of over 60% in size
#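 Inhibition of Kinase-Glo luciferase light generation was assessed at 10 uM ATP in pH 7.2 imidazole buffer, with luminescence measured after eight minutes at ambient temperature.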
# RORg inh: blocks mouse ROR gamma transcriptional activity; 5.4% of 310,000 active; Potency, µM (titrated, usually from 53.6 µM), inactives show top-dose activity change, negative = inhibition, actives largely listed as inhibitors; AID 2551; Drosophila S2 Gal4-RORgamma UAS-luciferase reporter, 20 h; note: nearly all actives have a fitted effect of over 60% in size
# Target sequence (P51450 whole entry, looked up, the tested form may be a part): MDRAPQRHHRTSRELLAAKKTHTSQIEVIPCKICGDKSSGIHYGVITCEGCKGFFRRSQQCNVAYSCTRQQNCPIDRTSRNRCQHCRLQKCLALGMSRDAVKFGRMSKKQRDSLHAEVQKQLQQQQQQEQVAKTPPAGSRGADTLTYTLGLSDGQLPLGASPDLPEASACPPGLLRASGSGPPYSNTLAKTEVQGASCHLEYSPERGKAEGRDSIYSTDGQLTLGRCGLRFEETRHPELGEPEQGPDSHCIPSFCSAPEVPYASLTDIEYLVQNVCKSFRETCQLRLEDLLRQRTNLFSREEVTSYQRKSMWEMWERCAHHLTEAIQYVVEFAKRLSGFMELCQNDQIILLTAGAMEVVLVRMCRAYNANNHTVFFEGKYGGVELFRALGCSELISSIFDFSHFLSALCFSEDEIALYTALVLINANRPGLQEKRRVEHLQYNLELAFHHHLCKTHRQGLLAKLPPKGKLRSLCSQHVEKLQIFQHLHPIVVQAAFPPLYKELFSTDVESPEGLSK
#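 Compounds are pin-transferred onto Drosophila Schneider cells expressing a copper-inducible Gal4–ROR gamma transactivation domain fusion. After 1 hr, copper sulfate is added to 700 uM final; luciferase is read 20 hr later.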
# Gal4-VP16 FLuc: Gal4-VP16 reporter inhibition counter-screen | Drosophila S2 Gal4-VP16 UAS-luciferase, luminescence, 20 h | Potency, µM (doses to about 53.6 µM), without a hit: top-dose activity, negative = inhibition, usual class: inhibitors | 3.5% of 310,000 active;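 note: Gal4-VP16 expression switched on by copper sulfate through the metallothionein promoter; nearly all actives have a fitted effect of over 50% in size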
# Starred values were filed as active, the others as inactive; u = inconclusive; x = not tested or not shown; [ ] = dose if it differs, or a comment. Sampled rows, rich in hits. Any-hit rate of the full collection: about 6.4%. Calls come from the whole dose curve; as a rule, active = well fitted curve in the direction sought with a large enough effect; inconclusive = small, poorly fitted or top-dose-only effect, or another doubt; inactive = no such curve, though single readings can be large; an effect the other way counts as inactive or inconclusive. % is set by controls: 0 for no effect and ±100 for the full control effect; potency is the fitted concentration of half-maximal effect.
SMILES,KinaseGlo FLuc,RORg inh,Gal4-VP16 FLuc
CNC(=O)c1ccccc1Sc1cccc2cccc(C(=O)O)c12,x,-7%,4%
CC(=O)N1CCN(c2ccc(NC(=O)COc3ccc(Cl)cc3Cl)cc2)CC1,-3%,8%,1%
COc1ccccc1-c1nccc(Nc2ccc(F)cc2)n1,x,6%,6%
O=C(Nc1ccc(N2CCOCC2)nc1N1CCOCC1)c1cccc(C(F)(F)F)c1,x,25%,9%
CCOC(=O)N1CCN(S(=O)(=O)c2ccc(C(=O)N(CCN(CC)CC)c3nc4c(C)cccc4s3)cc2)CC1,x,15%,18%
COc1cccc(C2C=C(c3ccc(Br)s3)Nc3ncnn32)c1OC (centres undefined),-3%,-119%,u
COc1cccc(NC(=O)c2cccc(C(=O)Nc3cccc(OC)c3)c2)c1,x,-1%,-3%
CSCc1nc2scc(-c3ccccc3)c2c(=O)[nH]1,1%,23%,8%
NNC(=S)NC1CCCCCCCCCCC1,x,0.28µM*,2.8µM*
Cc1onc(C(=O)Nc2c(C)n(C)n(-c3ccccc3)c2=O)c1[N+](=O)[O-],x,9%,-25%
CC(=O)OCCNc1cc(SC(C)C)c2nonc2c1[N+](=O)[O-],0%,-6%,6%
CC1=NN(c2nc3ccccc3[nH]2)C(=O)/C1=C/N(C)C,1.6µM*,5µM*,u
O=C(Cn1cnc([N+](=O)[O-])n1)N/N=C/c1ccccc1O,-4%,7.1µM*,u
O=C(NC(=S)NCC1CCCO1)c1cccs1 (centres undefined),2%,14µM*,u
CN(CC(=O)NC1CCCc2ccccc21)S(=O)(=O)c1cccs1 (centres undefined),0%,1%,u
CCc1nc(Nc2ccc3c(c2)OCO3)c2oc3ccccc3c2n1,-2%,-1%,-4%
COC(=O)[C@@H]1CC[C@H](C)[C@@H](c2ccc(C)cc2)N1C(=O)c1ccc(/C=N/OCC[C@@H]2C=C[C@H](OC(C)=O)[C@@H](COC(C)=O)O2)cc1,-3%,3%,-11%
CCOc1cccc2cc(-c3cn4cc(C)ccc4n3)c(=O)oc12,-7%,0.79µM*,u
O=c1[nH]c(=O)n([C@@H]2O[C@H](CO)[C@@H](O)[C@H]2O)cc1F,2%,7%,-18%
c1ccc(-c2nc(-c3cccc4ccccc34)c(Nc3ccc4ccccc4c3)o2)cc1,1%,5.6µM*,1%
COc1cccc(C2=NN(C(=O)c3ccccc3)C(O)(C(F)(F)F)C2)c1 (centres undefined),-6%,10µM*,u
Cc1ccc(C)c(NS(=O)(=O)c2ccc3[nH]c(=O)oc3c2)c1,3%,27%,7%
CC(=O)OCC1(C)CN(c2ccccc2)NC1=O (centres undefined),-2%,13µM*,u
CN(C)c1ncc2ncc(=O)n(CCC#N)c2n1,1%,17%,7%
Cc1ccc(N=Nc2c(C)[nH]n(-c3ccccc3)c2=O)c(C)c1,0%,u,18µM*
SMILES,KinaseGlo FLuc,RORg inh,Gal4-VP16 FLuc
CCOC(=O)N1CCC(n2c(=S)[nH]c3cc(OC)c(OC)cc3c2=O)CC1,2%,u,11µM*
Nc1ccc(Nc2nc3ccccc3[nH]2)cc1,x,15%,-22%
COc1ccc(OC)c(NC(=O)c2c(NC(=O)CNCc3ccco3)sc3c2CCC3)c1,-3%,u,2.2µM*
COc1ccc(CCNC(=S)Nc2cc(C)ccc2C)cc1,3%,21%,-2%
Cc1ccc(OCCCCN2CCc3ccccc3C2)cc1,x,9%,-6%
COc1ccc(-c2cccc(C3C4C=CCCC4(C)C(=O)N3Cc3ccccc3)c2)cc1 (centres undefined),x,-8%,-25%
CCC(=O)NC(=S)Nc1ccc(NC(=O)c2cc3ccccc3o2)c(OC)c1,-1%,4.5µM*,u
Cc1nonc1OCCNCc1c(C(=O)N(C)C)nc2ccc(Cl)cn12,-3%,3.2µM*,2.8µM*
CCOc1ccc(-c2c(C(=O)N/N=C/c3ccc(OC)cc3)nnn2-c2nonc2N)cc1,-3%,u,u
Cc1csc(Nc2ccccc2C(F)(F)F)n1,0%,-33%,-3%
O=C(O)c1ccc(CSc2nnc(-c3cccnc3)n2-c2ccc(Br)cc2)cc1,2%,-22%,1%
CN(C)CC(=O)N1c2ccccc2CCc2ccc(NC(=O)c3ccc(N)cc3)cc21,-4%,7.9µM*,7.1µM*
C=CCN(C)NC(=O)Nc1ccccc1,1%,20%,0%
O=C(NNC(=O)c1ccccc1Cl)c1cccs1,-3%,-38%,u
O=C(CCCCl)NC(=S)Nc1cc(C(F)(F)F)ccc1N1CCOCC1,0%,7.9µM*,u
C/C(=N\NC(=O)c1cc(C)nc2ccccc12)c1cccs1,x,-33%,-4%
CC(C)(C)C(=O)/C(=C\c1ccc([N+](=O)[O-])cc1)n1cncn1,0%,2.2µM*,4.5µM*
COc1ccc(C(=O)NCCc2c[nH]c3ccc(OC)cc23)cc1,x,13%,8%
O=[N+]([O-])c1ccc(Cl)c(NC2=NCCCCC2)c1,x,2%,-1%
Cc1cc(C)n(-c2nc(N(C)C)nc(N(C)C)n2)n1,-1%,2.8µM*,7.1µM*
CCC(=O)NC(c1cccs1)c1cc([N+](=O)[O-])c2cccnc2c1O (centres undefined),-4%,3.2µM*,5µM*
Cc1ccc(C(=C2C3C=CC2C2C(=O)NC(=O)C32)c2ccc(C)cc2)cc1 (centres undefined),-6%,-16%,-21%
CCNC(=S)NNC(=O)c1ccccn1,1%,8.9µM*,u
Cc1ccc(C(=O)CCC(=O)N2CCN(C(=O)c3ccco3)CC2)cc1,1%,17%,-10%
Cc1ccc(/C(C#N)=C\c2ccc(N3CCOCC3)o2)cc1,-1%,1.8µM*,2%[0.365 µM]
SMILES,KinaseGlo FLuc,RORg inh,Gal4-VP16 FLuc
CC(=O)NC(c1cccs1)c1cc([N+](=O)[O-])c2cccnc2c1O (centres undefined),2%,6.3µM*,16µM*
Cc1cc(C)cc(N(C(=O)CNC(=O)c2ccco2)C(C(=O)NC2CCCCC2)c2ccncc2)c1 (centres undefined),x,18%,3%
CCCCCCCCCn1c2c(c(=N)c3c1CCC3)CCC2,2%,62%,u
Cc1ccc(NC(=S)N/N=C2\CCCCC2C)cc1 (centres undefined),1%,u,0%
Cc1nc2sc3c(c2c(=O)o1)CC(C)(C)OC3,-1%,15%,-2%
O=C(N/N=C/c1cccnc1)c1ccc([N+](=O)[O-])cc1,-2%,-5%,2%
CN[C@H]1CCc2cc(OC)c(OC)c(OC)c2-c2ccc(N[C@@H]3CCCCNC3=O)c(=O)cc21,2%,-6%,-4%
CCOc1ccc(N(CC(=O)NCCc2ccccc2)C(=O)CCC(=O)Nc2cc(C)ccn2)cc1,x,10%,-4%
O=C(NC1CCN(C(=O)C2CCCCC2)CC1)c1ccccc1,x,34%,-5%
